# Results published in article PMC7862700, “An all-to-all approach to the identification of sequence-specific readers for epigenetic DNA modifications on cytosine”.
# Columns and labels:
# Test in all cases: DAPPL (digital affinity profiling via proximity ligation, sequencing); 10 mM Tris-HCl pH 7.5, 50 mM NaCl, 1 mM DTT, 4% glycerol, room temperature, 30 min; GST-TFs on glutathione beads, 16-mer random dsDNA library, 0.1% formaldehyde crosslink after washing; high values mean tight binding
# FLI1 = molecular target: T1, FLI1 (Homo sapiens, UniProt Q01543 1-452); conditions: protein: recombinant; tags: N-terminal GST; dsDNA, one strand shown
# T1 sequence: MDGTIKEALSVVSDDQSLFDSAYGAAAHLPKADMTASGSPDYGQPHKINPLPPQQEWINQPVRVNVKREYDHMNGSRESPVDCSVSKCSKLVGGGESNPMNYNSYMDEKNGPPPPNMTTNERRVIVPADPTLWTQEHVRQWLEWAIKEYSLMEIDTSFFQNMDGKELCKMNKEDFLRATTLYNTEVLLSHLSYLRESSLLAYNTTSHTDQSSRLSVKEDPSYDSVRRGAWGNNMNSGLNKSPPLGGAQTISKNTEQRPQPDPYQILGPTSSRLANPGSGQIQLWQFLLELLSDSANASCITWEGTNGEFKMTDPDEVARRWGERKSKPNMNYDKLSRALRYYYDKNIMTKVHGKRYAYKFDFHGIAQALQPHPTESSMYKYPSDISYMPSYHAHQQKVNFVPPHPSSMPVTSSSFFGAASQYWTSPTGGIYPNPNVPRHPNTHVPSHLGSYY
# In short: (§1)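 The binding signal reported is, for every hexamer, its read frequency for a factor over its read frequency for the tag-only sample. Reads came from pools of yeast-expressed, GST-fused human transcription factors on glutathione beads, barcoded with DNA and mixed with that sample, which were incubated with 200 nmole of a random double-stranded 16-mer DNA library in Tris/NaCl/DTT/glycerol buffer at room temperature for 30 min. After washing, the pools were crosslinked with 0.1% formaldehyde, proximity-ligated with BsaI/T4 ligase for 1 h at 37 °C, PCR-amplified and sequenced on an Illumina NextSeq500.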
# ELK1 = molecular target: T2, ELK1 (Homo sapiens, UniProt P19419 1-428); conditions: protein: recombinant; tags: N-terminal GST; dsDNA, one strand shown
# T2 sequence: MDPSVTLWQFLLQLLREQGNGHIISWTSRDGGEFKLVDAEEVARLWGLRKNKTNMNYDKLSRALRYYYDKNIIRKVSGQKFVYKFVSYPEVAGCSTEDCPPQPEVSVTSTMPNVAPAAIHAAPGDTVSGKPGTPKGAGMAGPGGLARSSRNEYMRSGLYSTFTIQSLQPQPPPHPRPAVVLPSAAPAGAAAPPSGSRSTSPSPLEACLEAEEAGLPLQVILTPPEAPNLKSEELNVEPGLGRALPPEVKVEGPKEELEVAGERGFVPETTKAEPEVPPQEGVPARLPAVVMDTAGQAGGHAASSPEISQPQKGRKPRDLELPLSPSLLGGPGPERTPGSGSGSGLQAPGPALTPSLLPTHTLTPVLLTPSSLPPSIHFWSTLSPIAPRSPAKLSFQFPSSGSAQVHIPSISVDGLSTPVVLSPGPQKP
# In short: as §1
# GABPA = molecular target: T3, GABPA (Homo sapiens, UniProt Q06546 1-454); conditions: protein: recombinant; tags: N-terminal GST; dsDNA, one strand shown
# T3 sequence: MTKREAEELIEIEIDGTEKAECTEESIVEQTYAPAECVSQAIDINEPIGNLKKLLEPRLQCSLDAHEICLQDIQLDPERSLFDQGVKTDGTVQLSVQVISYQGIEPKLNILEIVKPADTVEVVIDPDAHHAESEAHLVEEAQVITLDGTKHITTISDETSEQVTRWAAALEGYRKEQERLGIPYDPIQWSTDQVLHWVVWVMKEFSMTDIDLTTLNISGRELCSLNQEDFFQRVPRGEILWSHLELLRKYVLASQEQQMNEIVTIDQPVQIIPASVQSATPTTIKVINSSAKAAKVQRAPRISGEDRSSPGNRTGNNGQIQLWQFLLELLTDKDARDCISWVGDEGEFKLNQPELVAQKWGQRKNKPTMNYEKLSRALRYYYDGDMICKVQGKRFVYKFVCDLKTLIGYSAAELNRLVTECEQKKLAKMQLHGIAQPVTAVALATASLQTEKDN
# In short: as §1
# ERG = molecular target: T4, ERG (Homo sapiens, UniProt P11308 1-479); conditions: protein: recombinant; tags: N-terminal GST; dsDNA, one strand shown
# T4 sequence: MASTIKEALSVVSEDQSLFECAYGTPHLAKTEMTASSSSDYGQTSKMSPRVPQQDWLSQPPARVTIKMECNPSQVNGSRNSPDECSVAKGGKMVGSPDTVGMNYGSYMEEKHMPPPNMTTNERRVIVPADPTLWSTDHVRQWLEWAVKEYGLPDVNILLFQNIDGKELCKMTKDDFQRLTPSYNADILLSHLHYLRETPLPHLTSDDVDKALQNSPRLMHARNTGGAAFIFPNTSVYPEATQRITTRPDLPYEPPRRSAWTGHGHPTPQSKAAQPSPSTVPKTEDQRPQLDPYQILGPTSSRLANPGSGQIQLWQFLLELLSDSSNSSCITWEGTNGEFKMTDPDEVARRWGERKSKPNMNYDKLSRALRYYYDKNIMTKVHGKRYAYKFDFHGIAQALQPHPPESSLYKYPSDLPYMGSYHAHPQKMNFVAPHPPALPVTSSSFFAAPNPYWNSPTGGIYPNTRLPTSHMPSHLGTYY
# In short: as §1
# ELF1 = ELF1 (Homo sapiens, UniProt P32519 1-619); conditions: protein: recombinant; tags: N-terminal GST; dsDNA, one strand shown
# ELF1, sequence (P32519 whole entry): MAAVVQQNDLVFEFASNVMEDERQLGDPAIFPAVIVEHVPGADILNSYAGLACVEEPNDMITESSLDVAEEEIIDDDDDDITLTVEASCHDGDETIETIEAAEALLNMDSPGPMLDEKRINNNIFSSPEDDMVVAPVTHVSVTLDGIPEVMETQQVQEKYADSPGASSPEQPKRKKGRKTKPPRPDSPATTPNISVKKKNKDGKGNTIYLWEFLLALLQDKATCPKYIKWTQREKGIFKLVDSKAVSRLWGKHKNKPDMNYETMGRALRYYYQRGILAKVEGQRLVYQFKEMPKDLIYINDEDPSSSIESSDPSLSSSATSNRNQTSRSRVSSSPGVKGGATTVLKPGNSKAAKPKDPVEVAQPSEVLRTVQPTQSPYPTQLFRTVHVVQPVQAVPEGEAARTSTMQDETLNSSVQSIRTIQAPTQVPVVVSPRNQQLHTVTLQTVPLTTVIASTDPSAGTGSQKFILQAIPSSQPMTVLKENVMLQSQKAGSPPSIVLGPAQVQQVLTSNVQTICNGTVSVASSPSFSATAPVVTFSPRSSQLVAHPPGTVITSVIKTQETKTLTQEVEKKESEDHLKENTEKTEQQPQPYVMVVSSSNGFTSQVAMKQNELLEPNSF
# In short: as §1
# EHF = molecular target: T5, EHF (Homo sapiens, UniProt Q9NZC4 1-300); conditions: protein: recombinant; tags: N-terminal GST; dsDNA, one strand shown
# T5 sequence: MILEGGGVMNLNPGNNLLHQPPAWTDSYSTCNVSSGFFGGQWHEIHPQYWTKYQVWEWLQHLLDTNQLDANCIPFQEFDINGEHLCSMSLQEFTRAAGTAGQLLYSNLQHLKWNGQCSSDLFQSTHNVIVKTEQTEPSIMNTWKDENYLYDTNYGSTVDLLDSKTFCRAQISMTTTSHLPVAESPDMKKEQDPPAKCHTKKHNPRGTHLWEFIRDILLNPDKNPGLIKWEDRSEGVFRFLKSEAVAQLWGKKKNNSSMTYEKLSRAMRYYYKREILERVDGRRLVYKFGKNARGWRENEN
# In short: as §1
# SPI1 = SPI1 (Homo sapiens, UniProt P17947 1-270); conditions: protein: recombinant; tags: N-terminal GST; dsDNA, one strand shown
# In short: as §1
# SPIB = SPIB (Homo sapiens, UniProt Q01892 1-262); conditions: protein: recombinant; tags: N-terminal GST; dsDNA, one strand shown
# SPIB, sequence (Q01892 whole entry): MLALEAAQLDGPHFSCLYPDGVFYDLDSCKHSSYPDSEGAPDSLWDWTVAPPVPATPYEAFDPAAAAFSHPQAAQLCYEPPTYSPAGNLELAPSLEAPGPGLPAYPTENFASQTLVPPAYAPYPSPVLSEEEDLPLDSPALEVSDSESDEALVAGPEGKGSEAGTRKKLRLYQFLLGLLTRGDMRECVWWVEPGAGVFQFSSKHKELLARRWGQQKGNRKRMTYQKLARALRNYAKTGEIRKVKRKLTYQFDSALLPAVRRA
# In short: as §1
# ELK3 = molecular target: T6, ELK3 (Homo sapiens, UniProt P41970 1-407); conditions: protein: recombinant; tags: N-terminal GST; dsDNA, one strand shown
# T6 sequence: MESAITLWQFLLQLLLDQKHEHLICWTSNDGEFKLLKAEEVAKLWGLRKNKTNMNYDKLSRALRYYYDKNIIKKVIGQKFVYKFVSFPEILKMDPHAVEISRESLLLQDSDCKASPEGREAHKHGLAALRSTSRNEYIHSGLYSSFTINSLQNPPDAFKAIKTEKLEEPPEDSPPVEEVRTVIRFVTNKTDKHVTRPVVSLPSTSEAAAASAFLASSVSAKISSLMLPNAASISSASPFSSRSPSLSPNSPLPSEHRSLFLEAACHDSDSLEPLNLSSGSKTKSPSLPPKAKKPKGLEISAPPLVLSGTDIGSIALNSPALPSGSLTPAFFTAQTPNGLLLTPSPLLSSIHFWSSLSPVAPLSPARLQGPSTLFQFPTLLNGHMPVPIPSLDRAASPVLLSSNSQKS
# In short: as §1
# FEV = molecular target: T7, FEV (Homo sapiens, UniProt Q99581 1-238); conditions: protein: recombinant; tags: N-terminal GST; dsDNA, one strand shown
# T7 sequence: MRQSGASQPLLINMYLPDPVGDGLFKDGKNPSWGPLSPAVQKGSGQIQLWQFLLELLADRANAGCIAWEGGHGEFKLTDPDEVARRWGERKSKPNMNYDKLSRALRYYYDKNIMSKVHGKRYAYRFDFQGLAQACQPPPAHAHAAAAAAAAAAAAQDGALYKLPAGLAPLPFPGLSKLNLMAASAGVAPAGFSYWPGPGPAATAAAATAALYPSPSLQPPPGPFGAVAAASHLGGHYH
# In short: as §1
# ETV5 = ETV5 (Homo sapiens, UniProt P41161 1-510); conditions: protein: recombinant; tags: N-terminal GST; dsDNA, one strand shown
# ETV5, sequence (P41161 whole entry): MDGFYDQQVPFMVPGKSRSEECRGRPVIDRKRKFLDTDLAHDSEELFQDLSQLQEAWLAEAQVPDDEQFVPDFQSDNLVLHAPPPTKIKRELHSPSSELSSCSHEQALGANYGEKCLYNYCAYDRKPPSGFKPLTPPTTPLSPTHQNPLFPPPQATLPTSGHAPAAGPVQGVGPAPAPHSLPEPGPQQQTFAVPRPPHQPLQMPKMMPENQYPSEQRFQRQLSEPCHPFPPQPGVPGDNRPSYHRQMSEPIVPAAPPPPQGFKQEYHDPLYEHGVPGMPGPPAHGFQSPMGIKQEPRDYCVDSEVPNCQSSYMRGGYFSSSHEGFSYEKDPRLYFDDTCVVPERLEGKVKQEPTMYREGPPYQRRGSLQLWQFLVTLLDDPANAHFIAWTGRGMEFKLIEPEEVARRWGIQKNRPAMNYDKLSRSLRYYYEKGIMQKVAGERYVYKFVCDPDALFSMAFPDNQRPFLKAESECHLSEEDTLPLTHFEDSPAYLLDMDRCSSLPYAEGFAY
# In short: as §1
# HSF1 = HSF1 (Homo sapiens, UniProt Q00613 1-529); conditions: protein: recombinant; tags: N-terminal GST; chain copies: 3; dsDNA, one strand shown
# HSF1, sequence (Q00613 whole entry): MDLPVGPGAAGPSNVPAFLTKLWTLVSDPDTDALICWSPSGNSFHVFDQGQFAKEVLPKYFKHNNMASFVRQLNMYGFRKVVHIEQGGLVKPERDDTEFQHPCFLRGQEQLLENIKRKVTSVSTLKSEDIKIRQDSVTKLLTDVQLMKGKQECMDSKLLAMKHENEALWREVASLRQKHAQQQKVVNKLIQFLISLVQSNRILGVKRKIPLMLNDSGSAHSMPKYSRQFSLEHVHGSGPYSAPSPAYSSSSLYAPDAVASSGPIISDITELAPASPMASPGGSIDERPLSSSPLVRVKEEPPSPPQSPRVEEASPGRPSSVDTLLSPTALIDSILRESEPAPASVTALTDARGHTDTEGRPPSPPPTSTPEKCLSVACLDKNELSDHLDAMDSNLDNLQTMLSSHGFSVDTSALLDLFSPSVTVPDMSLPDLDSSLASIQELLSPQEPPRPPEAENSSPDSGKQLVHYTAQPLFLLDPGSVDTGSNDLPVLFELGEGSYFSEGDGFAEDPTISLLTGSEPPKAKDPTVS
# In short: as §1
# SPIC = molecular target: T8, SPIC (Homo sapiens, UniProt Q8N5J4 1-248); conditions: protein: recombinant; tags: N-terminal GST; dsDNA, one strand shown
# T8 sequence: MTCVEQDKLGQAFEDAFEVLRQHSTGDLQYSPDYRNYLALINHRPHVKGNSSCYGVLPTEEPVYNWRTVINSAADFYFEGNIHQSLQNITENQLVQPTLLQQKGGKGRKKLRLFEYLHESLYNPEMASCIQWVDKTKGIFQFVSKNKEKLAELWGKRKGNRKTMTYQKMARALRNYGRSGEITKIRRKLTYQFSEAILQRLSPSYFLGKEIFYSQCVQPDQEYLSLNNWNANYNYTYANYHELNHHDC
# In short: as §1
# ELF4 = ELF4 (Homo sapiens, UniProt Q99607 1-663); conditions: protein: recombinant; tags: N-terminal GST; dsDNA, one strand shown
# ELF4, sequence (Q99607 whole entry): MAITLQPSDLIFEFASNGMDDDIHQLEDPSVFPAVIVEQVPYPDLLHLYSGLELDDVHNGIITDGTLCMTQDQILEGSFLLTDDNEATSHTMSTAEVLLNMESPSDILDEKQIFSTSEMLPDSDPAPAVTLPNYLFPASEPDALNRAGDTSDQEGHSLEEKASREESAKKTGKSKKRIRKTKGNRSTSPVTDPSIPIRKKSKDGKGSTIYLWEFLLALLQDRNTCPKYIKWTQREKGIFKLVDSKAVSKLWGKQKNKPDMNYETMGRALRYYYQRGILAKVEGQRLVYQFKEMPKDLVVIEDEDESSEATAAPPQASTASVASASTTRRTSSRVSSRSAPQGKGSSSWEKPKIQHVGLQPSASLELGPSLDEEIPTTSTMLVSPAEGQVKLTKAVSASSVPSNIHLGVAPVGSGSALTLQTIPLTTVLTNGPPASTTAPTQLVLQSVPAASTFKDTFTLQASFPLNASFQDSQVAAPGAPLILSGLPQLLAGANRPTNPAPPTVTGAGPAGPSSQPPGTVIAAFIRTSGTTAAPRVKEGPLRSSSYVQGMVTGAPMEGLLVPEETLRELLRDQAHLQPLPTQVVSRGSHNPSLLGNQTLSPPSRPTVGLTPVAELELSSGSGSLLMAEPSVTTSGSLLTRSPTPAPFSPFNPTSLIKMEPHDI
# In short: as §1
# ELK4 = molecular target: T9, ELK4 (Homo sapiens, UniProt P28324-2 1-405); conditions: protein: recombinant; tags: N-terminal GST; dsDNA, one strand shown
# T9 sequence: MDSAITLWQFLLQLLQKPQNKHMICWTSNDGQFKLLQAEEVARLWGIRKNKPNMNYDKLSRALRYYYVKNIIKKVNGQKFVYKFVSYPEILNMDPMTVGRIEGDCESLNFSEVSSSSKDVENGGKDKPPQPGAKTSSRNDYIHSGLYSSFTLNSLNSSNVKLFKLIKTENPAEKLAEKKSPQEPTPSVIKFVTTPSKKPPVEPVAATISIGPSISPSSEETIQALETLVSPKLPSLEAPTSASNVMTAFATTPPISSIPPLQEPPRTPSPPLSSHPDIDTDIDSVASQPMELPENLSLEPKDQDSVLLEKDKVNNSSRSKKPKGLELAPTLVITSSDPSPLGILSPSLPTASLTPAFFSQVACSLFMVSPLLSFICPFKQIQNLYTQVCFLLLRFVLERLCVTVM
# In short: as §1
# ETV2 = molecular target: T10, ETV2 (Homo sapiens, UniProt O00321 1-342); conditions: protein: recombinant; tags: N-terminal GST; dsDNA, one strand shown
# T10 sequence: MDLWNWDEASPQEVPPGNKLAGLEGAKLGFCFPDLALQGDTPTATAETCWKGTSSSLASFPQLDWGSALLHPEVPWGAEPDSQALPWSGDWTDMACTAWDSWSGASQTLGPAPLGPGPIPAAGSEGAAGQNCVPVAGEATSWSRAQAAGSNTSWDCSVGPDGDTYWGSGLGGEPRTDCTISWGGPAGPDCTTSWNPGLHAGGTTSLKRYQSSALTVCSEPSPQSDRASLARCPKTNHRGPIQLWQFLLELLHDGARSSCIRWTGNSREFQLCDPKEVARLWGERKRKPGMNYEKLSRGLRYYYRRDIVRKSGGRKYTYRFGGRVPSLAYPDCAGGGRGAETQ
# In short: as §1
# ELF3 = molecular target: T11, ELF3 (Homo sapiens, UniProt P78545 1-371); conditions: protein: recombinant; tags: N-terminal GST; dsDNA, one strand shown
# T11 sequence: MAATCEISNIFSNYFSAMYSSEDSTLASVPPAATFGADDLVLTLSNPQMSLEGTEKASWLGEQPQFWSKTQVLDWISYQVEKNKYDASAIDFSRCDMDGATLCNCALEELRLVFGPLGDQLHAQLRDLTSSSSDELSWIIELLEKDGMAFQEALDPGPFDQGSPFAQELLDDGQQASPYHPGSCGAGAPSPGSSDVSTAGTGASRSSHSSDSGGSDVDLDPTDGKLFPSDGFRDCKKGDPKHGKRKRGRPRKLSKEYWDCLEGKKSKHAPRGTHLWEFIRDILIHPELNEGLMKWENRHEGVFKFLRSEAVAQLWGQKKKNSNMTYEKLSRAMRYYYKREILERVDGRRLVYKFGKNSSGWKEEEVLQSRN
# In short: as §1
# CRX = CRX (Homo sapiens, UniProt O43186 1-299); conditions: protein: recombinant; tags: N-terminal GST; dsDNA, one strand shown
# CRX, sequence (O43186 whole entry): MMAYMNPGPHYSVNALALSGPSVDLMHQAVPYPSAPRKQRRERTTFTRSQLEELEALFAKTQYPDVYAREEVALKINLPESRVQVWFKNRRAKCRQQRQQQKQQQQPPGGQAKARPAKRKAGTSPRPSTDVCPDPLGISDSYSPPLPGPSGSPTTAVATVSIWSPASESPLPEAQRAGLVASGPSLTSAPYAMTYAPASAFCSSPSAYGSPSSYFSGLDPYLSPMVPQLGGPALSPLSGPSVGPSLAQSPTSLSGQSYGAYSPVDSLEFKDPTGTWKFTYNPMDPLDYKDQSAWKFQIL
# In short: as §1
# ETV1 = ETV1 (Homo sapiens, UniProt P50549 1-477); conditions: protein: recombinant; tags: N-terminal GST; dsDNA, one strand shown
# ETV1, sequence (P50549 whole entry): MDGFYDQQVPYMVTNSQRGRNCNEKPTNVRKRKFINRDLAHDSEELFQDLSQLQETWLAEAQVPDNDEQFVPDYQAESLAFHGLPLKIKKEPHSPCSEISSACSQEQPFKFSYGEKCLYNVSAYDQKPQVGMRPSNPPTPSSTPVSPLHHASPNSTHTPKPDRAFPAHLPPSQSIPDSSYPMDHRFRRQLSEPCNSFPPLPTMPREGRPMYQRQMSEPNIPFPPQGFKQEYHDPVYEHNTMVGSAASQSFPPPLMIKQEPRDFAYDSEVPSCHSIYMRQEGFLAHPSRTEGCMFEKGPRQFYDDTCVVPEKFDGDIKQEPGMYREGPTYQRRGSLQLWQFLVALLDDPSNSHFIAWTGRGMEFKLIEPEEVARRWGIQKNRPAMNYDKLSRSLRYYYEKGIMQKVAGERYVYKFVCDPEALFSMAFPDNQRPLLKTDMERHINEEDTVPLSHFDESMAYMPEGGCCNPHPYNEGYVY
# In short: as §1
sequence,measurement,setting,value
TGTTTG,binding signal,FLI1,"1.52 fold enrichment (6-mer frequency, TF over GST control)"
same,binding signal,ELK1,"1.31 fold enrichment (6-mer frequency, TF over GST control)"
same,binding signal,GABPA,"1.32 fold enrichment (6-mer frequency, TF over GST control)"
same,binding signal,ERG,"1.27 fold enrichment (6-mer frequency, TF over GST control)"
same,binding signal,ELF1,"1.22 fold enrichment (6-mer frequency, TF over GST control)"
same,binding signal,EHF,"1.31 fold enrichment (6-mer frequency, TF over GST control)"
same,binding signal,SPI1,"1.29 fold enrichment (6-mer frequency, TF over GST control)"
same,binding signal,SPIB,"1.42 fold enrichment (6-mer frequency, TF over GST control)"
same,binding signal,ELK3,"1.29 fold enrichment (6-mer frequency, TF over GST control)"
same,binding signal,FEV,"1.21 fold enrichment (6-mer frequency, TF over GST control)"
same,binding signal,ETV5,"1.23 fold enrichment (6-mer frequency, TF over GST control)"
same,binding signal,HSF1,"1.06 fold enrichment (6-mer frequency, TF over GST control)"
same,binding signal,SPIC,"1.29 fold enrichment (6-mer frequency, TF over GST control)"
same,binding signal,ELF4,"1.36 fold enrichment (6-mer frequency, TF over GST control)"
same,binding signal,ELK4,"1.38 fold enrichment (6-mer frequency, TF over GST control)"
same,binding signal,ETV2,"1.14 fold enrichment (6-mer frequency, TF over GST control)"
same,binding signal,ELF3,"1.46 fold enrichment (6-mer frequency, TF over GST control)"
same,binding signal,CRX,"1.08 fold enrichment (6-mer frequency, TF over GST control)"
same,binding signal,ETV1,"1.38 fold enrichment (6-mer frequency, TF over GST control)"
